# Screens: PubChem, National Center for Advancing Translational Sciences (NCATS)
# TDP1 cell noCPT: qHTS for Inhibitors of human tyrosyl-DNA phosphodiesterase 1 (TDP1): qHTS in cells in absence of CPT | AID 686978, 2013 | hit rate 15% among 420,000 | DT40 Tdp1-/- hTDP1 cells, no CPT, ATP luminescence, 48 h | Potency, µM (top dose mostly 46.2 µM), without a hit: at the top dose activity change, negative = growth inhibition, hits mostly inhibitors; further: potency means the concentration at half of the fitted maximal effect; nearly all actives have a fitted effect of over 55% in size
#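 Readout: luminescence from CellTiter-Glo after 30 min in the dark at RT. Cells: DT40 Tdp1-/- with stable hTDP1, 400/well. Exposure: compounds alone, ≥48 hr, 37 °C.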
# TDP1 cell CPT: growth inhibition of DT40 Tdp1-/-;hTDP1 cells with camptothecin (screen for TDP1 inhibitors) | chicken DT40 Tdp1-/-;hTDP1 cells + 20 nM CPT, ATP luminescence, 48 h | Potency, µM (titrated, usually from 46.2 µM), for inactives: top-dose activity change, negative = growth inhibition, hits mostly inhibitors | hit rate 12% among 420,000 | AID 686979; further: potency means the concentration at half of the fitted maximal effect; nearly all actives have a fitted effect of over 55% in size
#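 Chicken DT40 Tdp1-/- cells stably complemented with human TDP1 were seeded at 400 cells/well in medium containing 20 nM camptothecin, exposed to pin-transferred compounds, and grown at 37 °C for at least 48 hr. Viability was read as ATP luminescence.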
# HT1080 IDH1KD tx: kills HT-1080 cells with IDH1 knockdown; HT-1080 IDH1 knockdown viability, ATP luminescence, 48 h; Potency, µM (doses to about 46.1 µM), inactives show top-dose activity, negative = toxicity, hits mostly cytotoxic; AID 686971; hit rate 2% among 360,000;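 further: potency means the concentration at half of the fitted maximal effect; 0% = DMSO wells and -100% = cell-free medium wells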
#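 % activity derives from luminescence (CellTiter-Glo), normalised to DMSO and no-cell wells. HT-1080-IDH1KD cells, 750/well, had 48 h compound exposure at 37 °C.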
# HT1080NT lethal: kills 2HG-producing HT-1080-NT fibrosarcoma cells. Potency, µM (doses to about 46.1 µM), for the others: at the highest dose activity, negative = less viability, usual class: cytotoxic. HT-1080-NT fibrosarcoma viability, CellTiter-Glo ATP luminescence, 48 h. AID 686970. hit rate 1.6% among 360,000;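 further: NT is the 2HG producing partner of a matched IDH1 knockdown line; potency means the concentration at half of the fitted maximal effect; 0% = DMSO-treated cells and -100% = media-only wells without cells; nearly all actives have a fitted effect of over 55% in size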
#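 Read-out is CellTiter-Glo luminescence after 10 minutes at room temperature, following 48 hours' compound treatment of HT-1080-NT cells (750 cells/well, RPMI, 5% FBS, 37 degrees C).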
# IL-1B inflam inh: blocks inflammasome-driven IL-1 beta release. THP-1 LPS/ATP IL-1B secretion, AlphaLISA, 16 h; hits give low values. activity change, % at 57.5 µM. hit rate 4.7% among 360,000. AID 743279; in the data active means activity change below about -50%; inconclusive means mostly about -30% to -49%
#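 Secreted IL-1B measured by AlphaLISA bead assay after 16 h compound exposure of THP-1 cells; compounds (final up to 57.5 uM) added 1 h before LPS (250 ng/mL) and ATP (1.25 mM) stimulation; lower signal means less secretion.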
# Numbers without * were called inactive; ? = inconclusive; . = no result shown. The list is not random: actives were taken first. Their share in the collection is about 19%. Unless noted, the call rests on the fitted dose curve; in most records, active means well fitted curve in the direction sought with a large enough effect; inconclusive means small, poorly fitted or top-dose-only effect, or another doubt; inactive means no such curve, though single readings can be large; an effect the other way counts as inactive or inconclusive. Unless noted, on the % scale 0 is the no-effect control and ±100 the full control effect.
SMILES,TDP1 cell noCPT,TDP1 cell CPT,HT1080 IDH1KD tx,HT1080NT lethal,IL-1B inflam inh
CCc1ccc(CNc2ccc3c(c2)ncn3C(C)(C)C)cc1,21µM*,21µM*,-7%,-17%,-78*
Cc1cccc(-c2noc(-c3ccccc3OCC(=O)Nc3ccccc3[N+](=O)[O-])n2)c1,16µM*,?,.,.,.
COc1ccc(C(=O)NCc2nnc(SCC(=O)Nc3ccccc3)n2-c2ccc(F)cc2)cc1,-27%,0%,.,.,.
O=C(C1CCN(S(=O)(=O)c2cccc3nsnc23)CC1)N1CCc2ccccc21,?,?,-16%,-3%,-1
CN(C)S(=O)(=O)c1cc(NC(=O)CNCc2ccccc2)ccc1Cl,?,-28%,-7%,-4%,11
CCc1nc2ccc(C)cc2c(C(=O)Oc2cccc3cccnc23)c1C,23µM*,?,-10%,-2%,-6
COc1ccc(N(C)C(=O)Cn2cc(S(=O)(=O)N3CCN(c4ccccc4F)CC3)c3ccccc3c2=O)c(OC)c1,23µM*,-28%,.,.,.
CCOc1ccccc1NC(=O)COC(=O)Cc1ccc(-c2ccccc2)cc1,?,0%,3%,4%,1
CCOc1ccc(C(=O)N(Cc2sccc2C)C2CCS(=O)(=O)C2)cc1 (stereo unspecified),-27%,?,.,.,.
CC(C)c1nc2ccc(Br)cn2c1NC1CCCC1,-1%,-2%,-2%,0%,17
CCOc1ccc(C(=O)NCC(c2cccs2)N(C)C)cc1OCC (stereo unspecified),0%,-27%,5%,-5%,-13
CCOc1ccc2nc(Cl)c(C3CC(c4ccc(C)cc4)=NN3C(=O)CCCC(=O)O)cc2c1 (stereo unspecified),-7%,-8%,.,.,.
O=C1CCCC2=C1C(c1ccc(O)c(Br)c1)C1=C(CCCC1=O)N2c1ccccc1,23µM*,?,-5%,-2%,-8
CCN(CC)CCN1C(=O)C(=O)/C(=C(/O)c2ccc(C)cc2)C1c1cccnc1 (stereo unspecified),0%,5%,7%,8%,20
COc1ccc(CN(CCC(c2ccccc2)c2ccc(OC(C)C)cc2)C(=O)CCl)cc1OC (stereo unspecified),2.9µM*,2.1µM*,1.6µM*,1.5µM*,-99*
CC1(NC(=O)NCc2ccccc2)CCS(=O)(=O)C1 (stereo unspecified),7%,-6%,9%,6%,14
COc1ccccc1NC(=O)N1CCCC1C(=O)NCCc1ccccc1 (stereo unspecified),-22%,-1%,12%,14%,-2
O=C(CCc1nnc(C2(c3ccc(Cl)cc3)CCC2)o1)N1CCCC1,-13%,-18%,13%,7%,9
COc1ccc(N(CC(=O)Nc2ccccc2C(=O)N2CCCC2)S(C)(=O)=O)cc1,5%,19%,23%,20%,-10
COc1ccccc1-c1nnc(NC(=O)c2ccc(S(=O)(=O)N3CCCC3)cc2)o1,9.2µM*,23µM*,?,?,0
NS(=O)(=O)c1cc(C(=O)OCC(=O)N2CCOCC2)ccc1Cl,-3%,1%,17%,9%,8
CCn1nccc1C(=O)Nc1ccc(Cl)cc1Cl,-15%,-10%,8%,4%,.
Cc1nn(Cc2ccc(Cl)c(Cl)c2)c(C)c1NC(=O)c1cc(CC(C)C)on1,23µM*,18µM*,?,?,-2
CCOC(=O)c1c(-c2ccc(C)o2)csc1NC(=O)CSc1nncs1,16µM*,23µM*,?,?,22
CCCN1CNc2c(c(=O)[nH]c(=S)n2CCc2ccccc2C)C1,-24%,-29%,22%,12%,.
SMILES,TDP1 cell noCPT,TDP1 cell CPT,HT1080 IDH1KD tx,HT1080NT lethal,IL-1B inflam inh
O=c1c2ccc([N+](=O)[O-])cc2ncn1CCOc1ccc(Cl)cc1,15µM*,18µM*,2%,3%,-6
NC(=O)c1nsc(C(=O)N(c2cccc(F)c2)C(C(=O)NCC2CCCO2)c2ccc3ncccc3c2)c1N (stereo unspecified),?,-18%,7%,6%,?
Cc1nc(C(C)N(C)Cc2nc(-c3ccc4c(c3)OCO4)no2)c(C)s1 (stereo unspecified),?,23µM*,-6%,-2%,-18
Cc1cc(C)c2sc(NC(=O)c3ccc([N+](=O)[O-])o3)nc2c1,?,?,15%,13%,?
COc1ccc(-n2c(=O)c(C)nc3cnc(N(C)C)nc32)cc1,-30%,-16%,.,.,.
O=C(NCc1ccc(Cl)cc1)C1CCN(S(=O)(=O)c2ccc(N3CCCC3=O)cc2)CC1,?,10µM*,-4%,4%,-9
COc1ccc(Oc2nc(C)cc(C)c2C#N)cc1,-5%,-21%,0%,-4%,34
CCN(C(=O)COc1cc(OC)ccc1C(C)=O)C1CCS(=O)(=O)C1 (stereo unspecified),-2%,-4%,1%,-3%,-8
CC1CCN(C(=O)CSc2nc(N)c3c4c(sc3n2)CN(C)CC4)CC1,21µM*,?,2%,2%,-7
CCOC(=O)C1CCCN(c2ncnc3c2nnn3C)C1 (stereo unspecified),-23%,-21%,.,.,.
O=C1NC(=S)NC1=Cc1ccc2c(c1)CCC2,?,16µM*,18%,18%,-9
CN(Cc1ccccc1)c1nc(N)nc(Cl)c1C=O,?,-26%,18µM*,?,-106*
COC(=O)[C@]1(Cc2ccccc2)N[C@H](CN(C)C(=O)COc2ccccc2)[C@@H]2C(=O)N(Cc3ccccc3)C(=O)[C@@H]21,?,21µM*,-1%,0%,0
Cc1ccc(-c2nnc(N3CCCCCC3)c3ccccc23)cc1,16µM*,?,0%,-8%,.
CN(C)CC(C(=O)c1ccccc1)c1ccccc1 (stereo unspecified),1.5µM*,1.2µM*,13µM*,-3%,-101*
CCc1ccc(CNC(=O)c2ccc3c(c2)nc2n3CCC(C)C2)cc1 (stereo unspecified),?,-28%,.,.,.
COc1cc2ncc(C(=O)c3ccc(C)cc3)c(N3CCCCC3)c2cc1OC,12µM*,12µM*,.,.,.
CCCCCCCN1CCC(=O)N([C@H](CO)c2ccccc2)CC1,-23%,-16%,18%,8%,9
O=C(c1ccccc1)N1C(=O)C(c2ccccc2)Oc2ccccc21 (stereo unspecified),-11%,0%,-20%,-38%,13
Cc1onc(-c2ccccc2Cl)c1C(=O)OCc1cnc(Cl)s1,?,?,-4%,-4%,9
C[C@@H]1CN([C@@H](C)CO)C(=O)CCCn2nncc2CO[C@H]1CN(C)Cc1ccc(Oc2ccccc2)cc1,16µM*,?,-15%,-6%,-25
COC(=O)C[C@H]1c2cc(F)ccc2S(=O)(=O)N1c1ccc(N(C)C)cc1,13µM*,?,6%,-1%,25
COc1cc(C=NNC(=S)Nc2ccc(S(=O)(=O)N3CCCCC3)cc2)cc(OC)c1OC,8.2µM*,16µM*,-4%,-9%,-17
CC(C)Oc1cc(F)ccc1-c1cc(C(=O)Nc2ccc(C(C)C)cc2)[nH]n1,15µM*,18µM*,-25%,-23%,5
COC(=O)c1ccccc1NC(=O)CC(=O)Nc1ccccc1C(=O)OC,?,-21%,-8%,2%,5
